CYP2C19 act = increases human CYP2C19 enzyme activity; recombinant CYP2C19, luciferin-H EGE luminescence; hits give high values; 0 = fully inhibited enzyme, 1 = untreated enzyme; activation factor at 5 µM; 96,000 tested, under 10 active;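 active = activation factor of at least 2 at 5 µM in the primary screen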;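 note: 0 = wells with 2.5 mM tranylcypromine and 1 = vehicle-only wells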
Target sequence (P33261 whole entry, looked up): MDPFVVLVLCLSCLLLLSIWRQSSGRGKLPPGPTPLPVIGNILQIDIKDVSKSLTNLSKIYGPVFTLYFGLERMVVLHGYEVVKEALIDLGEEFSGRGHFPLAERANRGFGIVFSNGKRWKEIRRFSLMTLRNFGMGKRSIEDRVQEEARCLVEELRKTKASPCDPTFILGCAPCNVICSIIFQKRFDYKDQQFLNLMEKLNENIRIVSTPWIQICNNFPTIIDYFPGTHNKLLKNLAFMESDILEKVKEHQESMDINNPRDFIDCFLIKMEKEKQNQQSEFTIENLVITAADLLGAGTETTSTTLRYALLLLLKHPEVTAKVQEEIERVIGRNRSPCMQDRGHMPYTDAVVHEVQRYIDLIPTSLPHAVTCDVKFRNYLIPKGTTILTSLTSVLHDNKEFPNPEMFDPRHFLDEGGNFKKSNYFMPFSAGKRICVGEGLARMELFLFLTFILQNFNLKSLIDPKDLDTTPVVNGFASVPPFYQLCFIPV
CYP2C9 inh = blocks human cytochrome P450 2C9 | 20% of 96,000 active | CYP2C9 Supersomes, luciferin-H conversion, luminescence | inhibition, % at 5 µM | P11712;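 active = blocking of liver enzyme CYP2C9 beyond about 50% at 5 µM, limit read from the data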
CYP2C19 inh = human CYP2C19 inhibition; CYP2C19 Supersomes, luciferin-H EGE luminescence, 30 min; inhibition, % at 5 µM; 21% of 96,000 active;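 active = CYP2C19 inhibition above a set limit at 5 µM in the primary screen, cut at about 50% in these data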;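 note: plate controls were negative control wells for no effect and 2.5 mM tranylcypromine positive control for full effect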
CYP2C9 activ = activators of human CYP2C9; P11712; recombinant CYP2C9, luciferin-H conversion, luminescence; hits give high values; factor 1 = untreated enzyme, 0 = blocked; activation factor at 5 µM; 1.4% of 96,000 active;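 active = activation factor of 2 or more for CYP2C9 at a 5 µM dose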;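 note: 0 = sulfaphenazole-blocked wells and 1 = vehicle-only wells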
PLK1 PBD inh = Plk1 (human) PBD binding inhibition; Plk1 PBD phosphopeptide binding, fluorescence polarization; inhibition, %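 (tested at about 20 µM)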; 0.13% of 97,000 active; AID 693; in the data active = inhibition above about 34%, passing the limit was not always enough
PLK1 inh = PLK1 (human) kinase inhibition; inhibition, % at 10 µM; 0.53% of 97,000 active; P53350; recombinant PLK1 kinase, TR-FRET peptide phosphorylation;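 active = inhibition of 50% or more in the single-concentration screen; inactive = inhibition below 50%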;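 note: 0% = DMSO max control and 100% = H-89 dihydrochloride min control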
Starred values were filed as active, the others as inactive; i = inactive; x = not tested or not shown. Rows were chosen to be rich in hits. Some 28% of all compounds tested hit in one or more screens of this group.

SMILES | CYP2C19 act | CYP2C9 inh | CYP2C19 inh | CYP2C9 activ | PLK1 PBD inh | PLK1 inh
C=CCc1ccccc1OCC(O)Cn1ccnc1C (stereo not given) | 0.4 | 17 | 57* | 0.8 | 24 | 18
CCCC(=O)Nc1ccc(NC(=O)c2ccco2)cn1 | 1.1 | -11 | -15 | 1.1 | 2 | -5
CCN(CCCNC(=O)C1CCCN(S(=O)(=O)c2cnc[nH]2)C1)c1ccccc1 (stereo not given) | 0.2 | 52* | 78* | 0.5 | -33 | -5
CC(=O)Nc1ccc(C(=O)n2cnc3cc(C)c(C)cc32)cc1 | 0.6 | 45 | 38 | 0.6 | -35 | -11
C=CCCCCCCCCC(=O)NN | 0 | 89* | 100* | 0.1 | -13 | -7
O=c1[nH][nH]c(-c2ccccc2)c1C=Nc1ccc(Cl)cc1 | 0.6 | 23 | 38 | 0.8 | 5 | -9
CCN1C(=O)C(CC(=O)Nc2ccc(OC)cc2)N(Cc2cccnc2)C1=S (stereo not given) | 0.4 | 3 | 65* | 1 | -15 | -13
COc1ccc(CN2C(=O)CN=C2Nc2cc(C)ccc2C)cc1 | 0.7 | 57* | 26 | 0.4 | -9 | 7
CCn1c2ccccc2c2cc(N=C3SC(CC(=O)Nc4ccccc4OC)C(=O)N3C)ccc21 (stereo not given) | 0.6 | 87* | 38 | 0.1 | 1 | -6
CC(C)CCNC(=O)CN(CCN1CCOCC1)C(=O)Cn1nnc(-c2ccc(F)cc2)n1 | 0.7 | 12 | 27 | 0.9 | -25 | -8
Cc1cc(CSc2ccccc2)ccc1NC(=O)c1ccc(Cl)c([N+](=O)[O-])c1 | 1.2 | -24 | -21 | 1.2 | -3 | -9
O=C(CSc1nnc(-c2cccnc2)n1Cc1ccco1)c1ccc(Br)cc1 | 0.1 | 80* | 88* | 0.2 | -7 | -12
COC(=O)NCC1(C)CC(NC(=O)OC)CC(C)(C)C1 (stereo not given) | 0.2 | -17 | 77* | 1.2 | -4 | -20
Cc1ccc(S(=O)(=O)Nc2nc3ccccc3s2)cc1 | 0.9 | 44 | 7 | 0.6 | 4 | -10
Cn1cc(CN2CCN(c3ccccc3)CC2)c2ccccc21 | 0.7 | -75 | 34 | 1.7 | 6 | -6
COc1ccc(NC(=O)CN(C)C(=O)c2ccc(C)s2)cc1 | 1 | 1 | 0 | 1 | 36 | -8
O=c1[nH]c(SCc2ccc(Cl)cc2)nc2c1CCC2 | 0.7 | 47 | 28 | 0.5 | x | x
NC(=O)C1CCN(C(=O)c2ccco2)CC1 | x | x | x | x | 2 | -14
COc1ccc(NC(=O)Nc2ccc(N(C)C)cc2)cc1 | 0.1 | 21 | 86* | 0.8 | -10 | -10
CN1CCN(S(=O)(=O)c2ccc(Sc3nnc(-c4cccs4)n3-c3ccccc3)nc2)CC1 | 1 | 8 | -3 | 0.9 | 7 | -2
CCCCNC(=O)c1ccc(CS(=O)(=O)c2cccc(C(F)(F)F)c2)o1 | 0.3 | -30 | 71* | 1.3 | -7 | 1
COc1ccc(NC(=O)CCN2C(=O)c3ccccc3S2(=O)=O)cc1 | 1 | 17 | 4 | 0.8 | -23 | -4
CC(/C=N/NC(=O)Cc1cc(=O)[nH][nH]1)=C\c1ccccc1 | 1 | 2 | 4 | 1 | 22 | -8
COc1ccc(Nc2nc(-c3sc(N)nc3C)cs2)cc1 | 0.2 | 80* | 78* | 0.2 | 3 | -5
COC1(c2ccccc2)NC(=S)NN=C1c1ccccc1 (stereo not given) | 0.5 | 82* | 48 | 0.2 | 7 | -2
SMILES | CYP2C19 act | CYP2C9 inh | CYP2C19 inh | CYP2C9 activ | PLK1 PBD inh | PLK1 inh
COc1cc(/C=C/C(=O)N2CCN(CC(O)COc3ccccc3)CC2)cc(OC)c1OC (stereo not given) | 1 | -11 | 2 | 1.1 | 9 | -10
CCOC(=O)C1=C(C)NC(=O)NC1c1cccc(OC)c1OCc1ccccc1Cl (stereo not given) | 0.8 | 9 | 24 | 0.9 | 13 | 4
O=C(COc1cc(O)c2c(=O)cc(-c3ccccc3)oc2c1)c1ccc(F)cc1 | 0.9 | 40 | 8 | 0.6 | -13 | -6
Cc1ccc(C(=O)NNC(=S)NC(=O)COc2ccccc2)cc1 | 0.7 | 78* | 32 | 0.2 | 2 | -8
CC(C)(C)C(=O)COC(=O)c1cc2ccccc2cc1O | 0.9 | 8 | 11 | 0.9 | -22 | -14
COc1cc(NC(=O)c2ccc(CNc3c(N4CCOCC4)c(=O)c3=O)cc2)cc(OC)c1 | 0.9 | 36 | 9 | 0.6 | 16 | 2
COc1ccc(COCC(O)CN2CC(C)OC(C)C2)cc1OC (stereo not given) | 1 | 14 | -1 | 0.9 | 1 | -4
O=C1CCc2cc(S(=O)(=O)N3CCC(C(=O)NC4CCCCCCC4)CC3)ccc2N1 | 0.8 | 57* | 21 | 0.4 | -34 | 11
CC1CCC(C(=O)NC(C(=O)NCc2cccnc2)C(C)C)CC1 (stereo not given) | 0.6 | 66* | 41 | 0.3 | 18 | 5
COC(=O)c1ccc(CSc2nnc(NC(=O)C3CCCO3)s2)cc1 (stereo not given) | 0.7 | 70* | 32 | 0.3 | 30 | -3
COc1cc(NC(=O)c2cccs2)cc(OC)c1 | 0.8 | 21 | 23 | 0.8 | 1 | -5
CCC(=O)Nc1nc(CC(=O)Nc2ccccc2OC)cs1 | x | x | x | x | -37 | -10
Cc1cc(NS(=O)(=O)c2ccc(NC(=O)CCCOc3ccc(Cl)cc3)cc2)no1 | 0.8 | 58* | 22 | 0.4 | 8 | -13
CCSc1nc2c(sc3nc(C)cc(C)c32)c(=O)[nH]1 | 0.9 | 58* | 14 | 0.4 | 2 | -3
N=c1oc2ccccc2cc1-c1nc2ccccc2c(=O)[nH]1 | 0.7 | 19 | 27 | 0.8 | -21 | -7
Cc1ccccc1Cn1c2ccccc2c2cn[nH]c(=O)c21 | 0.8 | 17 | 24 | 0.8 | 10 | 32
CCN(CC)S(=O)(=O)c1ccc(Cl)c(OC)c1 | 0.1 | -140 | 89* | 2.4* | -1 | -2
O=C(OCC#CCSc1nnc(-c2cccc3ccccc23)o1)c1cccs1 | 0.7 | -96 | 27 | 2* | 11 | -3
O=C(C=C1CCN(c2ncc(C(F)(F)F)cc2Cl)CC1)NNC(=O)Nc1ccc(Cl)cc1 | 0.9 | 21 | 5 | 0.8 | -5 | -8
O=C(NCc1cccnc1)c1cc(-c2cccs2)on1 | 0.8 | 20 | 17 | 0.8 | -11 | 12
COc1cccc(NC(=O)CSCC(=O)O)c1 | 0.9 | 12 | 12 | 0.9 | -8 | -6
CCOC(=O)Cc1csc(NC(=O)CN(C)S(=O)(=O)c2cccc3cccnc23)n1 | 0.1 | 92* | 90* | 0.1 | -7 | -6
Cc1ccc(C(C)NC(=O)c2ccco2)cc1 (stereo not given) | x | x | x | x | 14 | 4
C/C(=N\NC(=O)CSCc1ccc(Cl)cc1)c1ccc2c(c1)OCCO2 | 0.2 | 64* | 84* | 0.4 | 14 | -11
O=C(CCn1c(=O)[nH]c2ccccc2c1=O)N1CCN(c2cccc(C(F)(F)F)c2)CC1 | 0.3 | 36 | 67* | 0.6 | 7 | 2
Cc1ccccc1OCc1nnc(SCC(=O)Nc2ccc3nc(SCC(=O)NC(C)(C)C)sc3c2)n1C | 0.5 | 75* | 53* | 0.2 | 21 | -11

Assay outcomes (PubChem)
